# Laboratory results reported in PubChem BioAssay AID504467 (National Center for Advancing Translational Sciences (NCATS), 2011).
# The campaign covered roughly 330,000 compounds. About 7,700 (2.3%) were called active. A call without a number means that no potency is given here. Not shown: some 26% with an inconclusive outcome. Calls follow the shape of the dose curve; as a rule, active = well fitted inhibition curve with a large enough effect; inconclusive = small, poorly fitted or top-dose-only effect, or effect the other way; inactive = flat fitted curve, though single readings scatter. The sample as a whole holds a higher share of actives than the screen did.
# Assay: qHTS screen for small molecules that inhibit ELG1-dependent DNA repair in human embryonic kidney (HEK293T) cells expressing luciferase-tagged ELG1; also: nearly all actives have a fitted effect of over 55% in size
# Details: HEK293T ELG1-luciferase reporter, luminescence, 16 h, DNA damage induced by 5-fluorouridine; series mostly up to 46.1 µM
# Excerpt: NIH Molecular Libraries Probe Production Network [MLPCN] NIH Chemical Genomics Center [NCGC] MLPCN Grant: 1 R03 MH092164-01 Assay Provider: Kyungjae Myung, NHGRI, NIH Keywords: MLPCN, qHTS, NCGC, genotoxicity, cancer Assay Overview: Cancer cells divide rapidly compared to normal cells in the body. During cell division, cancer cells need to duplicate their genome by DNA replication. The failure of genome duplication leads to cancer cells' death. Therefore, inhibitors of DNA replication could specifically kill cancer cells. Based on this concept, many chemotherapeutic agents were developed and have been used to treat cancer patients. However, there are a limited number of agents available in the clinical setting, and some of those that do exist have low efficacy and severe side effects. Therefore, if we can find the compounds that effectively block DNA replication either by directly damaging DNA or by inhibiting other cellular mechanisms, the options for cancer treatment will be broadened. With this in mind, we developed a quantitative high-throughput ELG1-luciferase reporter gene assay. Small molecules that specifically block ELG1 function in response to DNA damage can be identified by monitoring the suppression of luciferase activity. Since ELG1 defines a pathway for repairing DNA damage, agents blocking ELG1 function can be used to sensitize cancer cells to chemotherapeutic agents whose mechanism of action involves the induction of DNA damage.
# Assay Protocol Summary: For genotoxicity screening, 2,000 cells in 4 uL/well were dispensed into white, solid-bottom 1536-well plates using a solenoid-based dispenser. Following transfer of 1 uL 5-Fluorouridine and 23 nL compound or DMSO vehicle by a pin tool, the plates were incubated 16 hr at 37 °C and 5% CO2. 5 ul ONE-Glo (Promega) was then added to each plate and following a 30 min incubation at room temperature, luciferase activity was quantified on a ViewLux CCD-based plate reader.
# Potency is read from the fitted curve at half-maximal effect.
row,Compound,Potency
1,COc1ccc(C)cc1NC(=O)CSc1cccc[n+]1[O-],inactive
2,COC(=O)[C@]1(Cc2ccccc2)N[C@H](CN(C)S(=O)(=O)c2ccc(F)cc2)[C@@H]2C(=O)N(Cc3ccccc3)C(=O)[C@@H]21,inactive
3,O=C(Nc1ccc(N2CCN(C(=O)c3cccs3)CC2)cc1)c1cccnc1Cl,inactive
4,COc1cc(OC)cc(C(=O)NC2CCN(C(=O)N3c4ccccc4Sc4ccccc43)CC2)c1,13 µM (active)
5,Cc1cc(C)c(S(=O)(=O)N2CCC(C(=O)OCc3c(C)noc3C)CC2)c(C)c1,inactive
6,O=Cc1cn(Cc2ccccc2)nc1-c1cccnc1,inactive
7,CC[C@]1(c2ccccc2OC)C(=O)N(C(=O)OC)N1C(=O)OC,inactive
8,COc1ccc(-c2csc(NC(=O)c3ccc(N4C(=O)CCC4=O)cc3)n2)cc1OC,inactive
9,COc1ccc(N(CC(=O)NCc2ccc(F)cc2)C(=O)CCC(=O)Nc2nccs2)cc1,inactive
10,CC(C)(C)n1nnnc1C(c1ccc(F)cc1)N1CCN(Cc2ccc3c(c2)OCO3)CC1 (centres undefined),inactive
11,COc1cccc(C(=O)Nc2nnc(S(=O)(=O)N3CCCCC3)s2)c1,inactive
12,CCN(CC)c1ccc(NC(=O)c2ccc(=O)[nH]c2)cc1S(=O)(=O)Nc1ccc(OC)cc1,inactive
13,CC1(C)Cc2c(sc(NC(=O)C(=O)NCC3CCCO3)c2C(=O)O)CO1 (centres undefined),inactive
14,CC(C)(C)OC(=O)C[C@@H]1C/C=C\C[C@@H](CC(=O)N[C@@H](CO)Cc2ccccc2)C(=O)N2CCC[C@H]2COC1=O,inactive
15,C=CC[C@@H](CC(=O)NCCO)C(=O)N[C@H](C)COC(=O)[C@@H](CC=C)CC(=O)OC(C)(C)C,inactive
16,O=C(CSc1nccn1-c1cccc(F)c1)NC1CCCC1,inactive
17,CCOc1ccc(S(=O)(=O)Nc2cccc(C(=O)NCC3(N4CCCCC4)CCCCC3)c2)cc1,inactive
18,CC(C)C[C@H](NC(=O)N1CC(=O)Nc2ccccc21)C(=O)N[C@H](Cc1ccccc1)C(=O)O,inactive
19,O=C(CSc1ncn[nH]1)Nc1ccc(Br)cc1Br,inactive
20,O=C(NCC1CCCO1)c1cc(-c2ccccc2)nc2ccccc12 (centres undefined),inactive
21,COc1ccc(S(=O)(=O)Nc2ccc3oc(C)c(C(C)=O)c3c2)cc1,2.59 µM (active)
22,Cc1cc(C)n2nc(C(=O)N3CCN(Cc4ccc5c(c4)OCO5)CC3)nc2n1,inactive

row,Compound,Potency
1,O=C(NCc1ccccc1CN1CCCC1)c1cccc(S(=O)(=O)Nc2ccc(F)cc2)c1,inactive
2,CCOc1ccc(NS(=O)(=O)c2ccc(C(=O)NCC(c3ccccc3OC)N3CCCC3)cc2)cc1 (centres undefined),inactive
3,Cc1ccc(S(=O)(=O)N2[C@@H](c3ccccc3F)C(C(=O)O)=CC[C@H]2c2ccc(Cl)cc2)cc1,inactive
4,N#Cc1cccc(NC(=O)C2CCCN(C(=O)c3ccc(Cl)cc3)C2)c1 (centres undefined),inactive
5,O=C(O)C(NS(=O)(=O)c1cccc2nsnc12)c1ccccc1 (centres undefined),inactive
6,O=c1c2cc(Br)ccc2nc(-c2cccc(Cl)c2)n1O,18.3 µM (active)
7,CCc1ccc(OCC2c3cc(OC)c(OC)cc3CCN2C(C)=O)cc1 (centres undefined),6.51 µM (active)
8,COc1cccc(CCNC(=O)c2cccc(NC(=O)C3=C(C)OCCS3)c2)c1,20.6 µM (active)
9,Cc1onc(-c2ccccc2)c1C(=O)N=C(N)c1ccc(Cl)cc1,inactive
10,CCOc1ccc(N(CC(=O)Nc2cccc(OC)c2)S(C)(=O)=O)cc1,inactive
11,COc1ccc(NS(=O)(=O)c2cc(NC(=O)/C=C/c3cc(OC)c(OC)c(OC)c3)ccc2N2CCCCC2)cc1,inactive
12,CC1CN(C(=O)c2ccc([N+](=O)[O-])s2)CC(C)O1 (centres undefined),inactive
13,CCOc1ccc(NC(=O)CN(C)C(=O)COc2cccc(CC)c2)cc1OCC,inactive
14,Cn1c(CC(=O)NNC(=O)c2ccccc2F)nc2ccccc21,inactive
15,COc1ccc(C)cc1S(=O)(=O)N1CCN(S(=O)(=O)c2cc(C(=O)O)ccc2C)CC1,inactive
16,O=C(COC(=O)CN1C(=O)C2CCCCC2C1=O)Nc1ccc(F)c(F)c1F (centres undefined),inactive
17,Brc1ccc(CN2CC[C@H]3C=CCc4cccc(c43)C2)cc1,inactive
18,O=C1C(Cc2ccc(O)cc2)NC(=S)N1Cc1ccccc1 (centres undefined),inactive
19,CC[C@]12c3[nH]c4ccc(Cl)cc4c3CCN1C(=O)[C@@H](CC(=O)NCCCOC)C[C@@H]2C(=O)N1CCN(C(=O)c2ccco2)CC1,inactive
20,Cc1ccc(N(CC(=O)Nc2cccc(N(C)S(C)(=O)=O)c2)S(C)(=O)=O)cc1,6.51 µM (active)
21,COc1ccc(-c2cc(C(F)(F)F)nc(S(C)(=O)=O)n2)cc1OC,20.6 µM (active)
22,O=C(c1ccccc1)c1ccc(C(=O)N2CCN(c3ccccc3)CC2)cc1,inactive

row,Compound,Potency
1,O=Cc1c(Nc2ccccc2Cl)nc2ccccn2c1=O,inactive
2,CCC(=O)N1CCCc2ccccc21,inactive
3,NC(=O)C1CCN(C(=O)c2cn(-c3ccccc3)nc2-c2cccnc2)CC1,inactive
4,CCCCn1nc(C(=O)Nc2cccc(C(=O)NC3CC3)c2)c2ccccc2c1=O,13 µM (active)
5,Cc1ccc(C)c(Cn2nnc3c(=O)[nH]c(C(=O)Nc4ccc(F)cc4)nc32)c1,inactive
6,CCCCc1ccc(NS(=O)(=O)c2cccc(C(=O)N3CCCN(C)CC3)c2)cc1,inactive
7,COc1ccccc1NC(=O)C1CCCN(c2cc(C)nc3ncnn23)C1 (centres undefined),inactive
8,CCc1ccc(NC(=O)CSc2nc3ccccc3c(=O)n2CCN2CCOCC2)cc1,23.1 µM (active)
9,O=C(c1cn(-c2ccccc2)nc1-c1cccnc1)N1CCN(S(=O)(=O)c2ccccc2F)CC1,14.6 µM (active)
10,Cc1c2cnn(CC(=O)NCc3ccccn3)c(=O)c2c(C)n1Cc1ccc(Cl)cc1,inactive
11,CCc1ccccc1OCC(=O)Nc1ccc(C)c(S(=O)(=O)N2CCCCCC2)c1,20.6 µM (active)
12,Cc1ccccc1Nc1nnc(C)c(=O)[nH]1,inactive
13,COc1ccc(S(=O)(=O)N2CCCCCC2)cc1NC(=O)Cc1ccc(OC)c(OC)c1,18.3 µM (active)
14,CCOC(=O)C1CCN(S(=O)(=O)c2c(C)noc2C)CC1,inactive
15,O=C(COc1ccc(Br)cc1F)NCC1(N2CCCCC2)CCCCC1,inactive
16,NC(=O)c1cc(-c2cccnc2)nc2ccc(Br)cc12,inactive
17,CCCOC(=O)c1[nH]c2c(c1C)C(=O)CC(c1cc(OC)c(OC)c(OC)c1)C2 (centres undefined),5.17 µM (active)
18,Cc1cccc(N2C(=O)N3[C@H](c4ccc(F)cc4)[C@@H]4C(=O)N(C5CCCCC5)C(=O)[C@@H]4[C@]3(Cc3ccccc3)C2=O)c1,inactive
19,COc1cc(/C=C2\SC(=O)NC2=O)ccc1OCc1ccc(Cl)nc1,inactive
20,O=S(=O)(c1ccc(F)cc1)N1CCN(Cc2ccccc2C(F)(F)F)CC1,inactive
